# In the supplement of paper PMC10849652:
# The full data set covers some 8,800 targets. This sample favours those with a hit. About 0.5% of all pairs of compound and target were hits. A number with no mark means an inactive call.
# Assays:
# Test in all cases: log2 fold change, soluble protein after heating vs DMSO (PISA); higher = thermal stabilisation; K562 lysate, 10 uM; active = over 0.2 and 3.5 SD of the protein, either way, in both replicates (recomputed)
# [1] = compound: CN1CC[C@H](c2c(O)cc(O)c3c(=O)cc(-c4ccccc4Cl)oc23)[C@H](O)C1 [alvocidib]
# In short: (§1)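 Log-two fold change in thermal stability relative to solvent controls is reported from duplicates. For each sample, crude K562 extract from dounce-homogenised pellets in PBS pH 7.4 with 1 mM MgCl2, at 1 mg/mL protein, was treated with 10 μM compound for 30 min. Aliquots heated for 3 min across 48°C-58°C were pooled, brought to 0.5% NP-40 at 4°C and cleared at 21,000xg for 90 min. The supernatant was quantified by TMTpro 16plex LC-MS/MS with channel sums equalised.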
# [2] = compound: CN1CCc2c(c3ccccc3n2Cc2ccc(C(=O)NO)cc2)C1 [Tubastatin A]
# In short: as §1
# [3] = compound: CNC(=O)C1=CC=CC=C1NC2=NC(=NC=C2Cl)NC3=C(C=C(C=C3)N4CCOCC4)OC
# In short: as §1
# [4] = compound: CNC(=O)c1ccc(Nc2ncc(C(F)(F)F)c(NCc3nccnc3N(C)S(C)(=O)=O)n2)cc1 [defactinib]
# In short: as §1
# [5] = compound: CNc1nc(-c2ccc3c(N)n[nH]c3c2)cc(N2C[C@@H](C(=O)NC3CCCCC3)CC[C@H]2C)n1
# In short: as §1
# [6] = compound: COC(=O)N[C@@H](C)CNc1nccc(-c2cn(C(C)C)nc2-c2cc(Cl)cc(NS(C)(=O)=O)c2F)n1 [encorafenib]
# In short: as §1
# [7] = compound: COC(=O)[C@H](CCSC)NC(=O)C1=C(C=C(C=C1)NC[C@H](CS)N)C2=CC=CC=C2
# In short: as §1
# [8] = compound: COc1cc(Nc2ncc3c(n2)-c2ccc(Cl)cc2C(c2c(F)cccc2OC)=NC3)ccc1C(=O)O [alisertib]
# In short: as §1
# [9] = compound: COc1cc2nc(-c3cc(F)ccc3O)nc(N[C@@H]3CNC[C@H]3C(C)(C)O)c2cc1OC
# In short: as §1
# [10] = compound: COc1cc2ncnc(Nc3ccc(F)c(Cl)c3)c2cc1OCCCN1CCOCC1 [gefitinib]
# In short: as §1
# UniProt Q92805, sequence (Q92805 whole entry, looked up): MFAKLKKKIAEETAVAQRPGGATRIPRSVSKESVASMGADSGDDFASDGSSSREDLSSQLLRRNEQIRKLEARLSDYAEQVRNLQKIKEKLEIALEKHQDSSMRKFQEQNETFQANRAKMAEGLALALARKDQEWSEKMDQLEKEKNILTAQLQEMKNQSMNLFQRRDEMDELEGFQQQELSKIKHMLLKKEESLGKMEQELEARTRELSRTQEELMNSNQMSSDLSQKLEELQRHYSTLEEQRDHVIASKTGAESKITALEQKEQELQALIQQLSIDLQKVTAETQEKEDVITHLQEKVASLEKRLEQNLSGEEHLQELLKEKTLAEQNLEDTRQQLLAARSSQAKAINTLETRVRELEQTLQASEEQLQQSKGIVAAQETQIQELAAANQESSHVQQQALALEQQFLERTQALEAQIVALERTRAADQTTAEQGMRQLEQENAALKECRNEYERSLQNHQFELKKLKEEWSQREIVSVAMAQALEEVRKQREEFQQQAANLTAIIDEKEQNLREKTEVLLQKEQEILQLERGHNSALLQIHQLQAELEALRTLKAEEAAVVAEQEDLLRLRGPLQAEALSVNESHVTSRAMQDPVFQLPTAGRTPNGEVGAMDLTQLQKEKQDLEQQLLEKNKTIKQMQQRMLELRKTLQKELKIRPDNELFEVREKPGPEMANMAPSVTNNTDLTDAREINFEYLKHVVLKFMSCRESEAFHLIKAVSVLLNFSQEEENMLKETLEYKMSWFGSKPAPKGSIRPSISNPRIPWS
# UniProt P15104, sequence (P15104 whole entry, looked up): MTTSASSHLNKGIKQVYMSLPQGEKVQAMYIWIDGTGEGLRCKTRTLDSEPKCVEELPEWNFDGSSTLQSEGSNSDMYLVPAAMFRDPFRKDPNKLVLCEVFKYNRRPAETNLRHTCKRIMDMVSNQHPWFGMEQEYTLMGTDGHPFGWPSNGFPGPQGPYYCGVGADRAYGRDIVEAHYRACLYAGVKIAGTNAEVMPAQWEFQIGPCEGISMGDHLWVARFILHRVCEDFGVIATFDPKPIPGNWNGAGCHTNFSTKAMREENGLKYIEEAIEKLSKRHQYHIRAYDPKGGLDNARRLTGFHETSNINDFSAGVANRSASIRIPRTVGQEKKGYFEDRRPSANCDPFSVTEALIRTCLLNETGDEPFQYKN
# UniProt P52789, sequence (P52789 whole entry, looked up): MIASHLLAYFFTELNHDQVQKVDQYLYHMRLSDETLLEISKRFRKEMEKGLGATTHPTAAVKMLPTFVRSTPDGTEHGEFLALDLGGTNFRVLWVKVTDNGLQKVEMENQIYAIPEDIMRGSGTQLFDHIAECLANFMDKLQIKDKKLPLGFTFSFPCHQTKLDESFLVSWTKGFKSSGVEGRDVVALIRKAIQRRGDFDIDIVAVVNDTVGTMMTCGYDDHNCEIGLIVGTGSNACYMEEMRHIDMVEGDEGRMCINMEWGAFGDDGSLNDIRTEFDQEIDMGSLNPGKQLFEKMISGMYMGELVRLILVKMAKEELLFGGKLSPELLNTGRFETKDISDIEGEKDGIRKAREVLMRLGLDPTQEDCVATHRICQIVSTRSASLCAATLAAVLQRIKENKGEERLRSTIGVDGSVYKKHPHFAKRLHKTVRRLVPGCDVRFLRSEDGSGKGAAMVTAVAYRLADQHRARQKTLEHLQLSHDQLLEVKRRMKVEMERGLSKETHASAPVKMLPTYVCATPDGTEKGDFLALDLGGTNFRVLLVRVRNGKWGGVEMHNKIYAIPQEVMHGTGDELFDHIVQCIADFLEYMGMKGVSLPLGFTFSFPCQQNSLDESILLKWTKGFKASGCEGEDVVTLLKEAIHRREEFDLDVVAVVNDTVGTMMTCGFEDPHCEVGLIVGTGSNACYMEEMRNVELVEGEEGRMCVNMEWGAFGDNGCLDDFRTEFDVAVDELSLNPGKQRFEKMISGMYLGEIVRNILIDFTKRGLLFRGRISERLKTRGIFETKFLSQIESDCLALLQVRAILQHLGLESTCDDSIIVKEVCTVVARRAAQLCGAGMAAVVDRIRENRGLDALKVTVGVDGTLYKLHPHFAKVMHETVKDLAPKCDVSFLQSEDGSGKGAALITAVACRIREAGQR
# UniProt O15379, sequence (O15379 whole entry, looked up): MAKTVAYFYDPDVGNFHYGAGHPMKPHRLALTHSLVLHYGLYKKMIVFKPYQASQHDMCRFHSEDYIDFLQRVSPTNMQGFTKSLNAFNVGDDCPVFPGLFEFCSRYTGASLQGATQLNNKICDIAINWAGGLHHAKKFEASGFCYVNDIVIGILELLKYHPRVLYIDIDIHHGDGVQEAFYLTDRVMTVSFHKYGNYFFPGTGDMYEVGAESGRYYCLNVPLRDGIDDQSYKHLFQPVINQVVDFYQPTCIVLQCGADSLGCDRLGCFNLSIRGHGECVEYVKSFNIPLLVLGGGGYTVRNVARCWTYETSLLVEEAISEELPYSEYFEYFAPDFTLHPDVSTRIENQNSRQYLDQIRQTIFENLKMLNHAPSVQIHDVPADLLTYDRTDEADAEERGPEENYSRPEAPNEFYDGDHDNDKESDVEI
# UniProt O15357, sequence (O15357 whole entry, looked up): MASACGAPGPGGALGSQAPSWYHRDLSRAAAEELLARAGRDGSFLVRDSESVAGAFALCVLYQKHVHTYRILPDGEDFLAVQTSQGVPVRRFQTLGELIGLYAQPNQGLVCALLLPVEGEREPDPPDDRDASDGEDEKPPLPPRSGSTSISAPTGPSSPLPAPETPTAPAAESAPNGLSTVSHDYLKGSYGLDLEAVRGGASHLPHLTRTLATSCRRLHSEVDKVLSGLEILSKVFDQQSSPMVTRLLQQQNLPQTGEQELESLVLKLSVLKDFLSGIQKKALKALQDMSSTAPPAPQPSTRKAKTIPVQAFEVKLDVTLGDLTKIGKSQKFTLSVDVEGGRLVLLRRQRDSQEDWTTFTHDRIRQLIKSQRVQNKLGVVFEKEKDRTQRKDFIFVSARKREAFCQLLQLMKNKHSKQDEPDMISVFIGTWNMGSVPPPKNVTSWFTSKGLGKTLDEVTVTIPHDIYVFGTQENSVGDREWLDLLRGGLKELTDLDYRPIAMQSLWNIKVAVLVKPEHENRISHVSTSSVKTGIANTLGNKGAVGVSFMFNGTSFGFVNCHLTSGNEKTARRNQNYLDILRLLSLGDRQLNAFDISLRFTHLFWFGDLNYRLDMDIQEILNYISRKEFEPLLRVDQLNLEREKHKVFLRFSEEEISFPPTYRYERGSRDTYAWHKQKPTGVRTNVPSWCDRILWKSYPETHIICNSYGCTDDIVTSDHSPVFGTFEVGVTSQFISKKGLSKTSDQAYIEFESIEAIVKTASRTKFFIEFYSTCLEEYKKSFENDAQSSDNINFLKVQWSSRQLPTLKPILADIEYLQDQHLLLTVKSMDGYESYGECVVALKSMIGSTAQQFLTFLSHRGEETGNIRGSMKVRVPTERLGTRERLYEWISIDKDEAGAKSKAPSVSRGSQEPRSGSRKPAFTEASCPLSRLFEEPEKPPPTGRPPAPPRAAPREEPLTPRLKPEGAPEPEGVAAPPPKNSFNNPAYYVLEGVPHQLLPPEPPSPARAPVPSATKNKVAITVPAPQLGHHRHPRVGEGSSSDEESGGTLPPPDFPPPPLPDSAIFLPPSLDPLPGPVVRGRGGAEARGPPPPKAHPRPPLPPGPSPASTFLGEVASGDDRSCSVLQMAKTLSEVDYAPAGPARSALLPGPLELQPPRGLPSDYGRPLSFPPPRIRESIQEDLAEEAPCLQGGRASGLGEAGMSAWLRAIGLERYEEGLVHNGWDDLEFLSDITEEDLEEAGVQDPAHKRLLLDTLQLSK
# UniProt Q9H6K1, sequence (Q9H6K1 whole entry, looked up): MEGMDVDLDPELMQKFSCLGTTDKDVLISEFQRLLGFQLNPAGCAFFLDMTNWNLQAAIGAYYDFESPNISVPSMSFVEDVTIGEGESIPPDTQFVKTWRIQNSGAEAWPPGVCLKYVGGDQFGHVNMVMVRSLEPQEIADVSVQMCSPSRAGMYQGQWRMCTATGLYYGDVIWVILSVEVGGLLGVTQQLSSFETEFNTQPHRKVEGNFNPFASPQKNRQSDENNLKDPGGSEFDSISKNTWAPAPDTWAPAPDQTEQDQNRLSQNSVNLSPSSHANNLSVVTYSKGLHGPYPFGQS
# UniProt Q99795, sequence (Q99795 whole entry, looked up): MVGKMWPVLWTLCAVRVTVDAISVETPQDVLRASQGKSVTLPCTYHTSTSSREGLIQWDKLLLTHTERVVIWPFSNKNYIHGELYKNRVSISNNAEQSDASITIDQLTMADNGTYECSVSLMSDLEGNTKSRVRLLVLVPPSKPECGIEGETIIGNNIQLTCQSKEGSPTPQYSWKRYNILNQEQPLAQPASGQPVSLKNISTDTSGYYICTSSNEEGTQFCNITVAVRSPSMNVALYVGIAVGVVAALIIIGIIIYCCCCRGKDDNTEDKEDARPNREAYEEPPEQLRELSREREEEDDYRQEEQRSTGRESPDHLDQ
# UniProt P82970, sequence (P82970 whole entry, looked up): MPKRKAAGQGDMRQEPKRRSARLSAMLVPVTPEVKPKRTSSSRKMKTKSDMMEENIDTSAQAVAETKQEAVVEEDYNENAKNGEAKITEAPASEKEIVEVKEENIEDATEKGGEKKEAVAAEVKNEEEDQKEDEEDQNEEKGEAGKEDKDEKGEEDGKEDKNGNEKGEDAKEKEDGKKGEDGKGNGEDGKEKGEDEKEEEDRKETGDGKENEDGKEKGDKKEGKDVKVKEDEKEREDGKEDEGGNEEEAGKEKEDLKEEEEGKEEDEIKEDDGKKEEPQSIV
# UniProt Q9H4A5, sequence (Q9H4A5 whole entry, looked up): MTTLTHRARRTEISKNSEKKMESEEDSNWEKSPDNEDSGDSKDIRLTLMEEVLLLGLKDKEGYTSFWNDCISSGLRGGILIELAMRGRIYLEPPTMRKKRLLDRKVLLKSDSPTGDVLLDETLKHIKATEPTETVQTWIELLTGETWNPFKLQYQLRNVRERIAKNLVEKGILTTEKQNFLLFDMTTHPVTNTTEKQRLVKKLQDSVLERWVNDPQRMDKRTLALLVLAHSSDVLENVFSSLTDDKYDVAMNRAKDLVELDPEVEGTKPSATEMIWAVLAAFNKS
Target,log2 fold change [1],log2 fold change [2],log2 fold change [3],log2 fold change [4],log2 fold change [5],log2 fold change [6],log2 fold change [7],log2 fold change [8],log2 fold change [9],log2 fold change [10]
HAUS3 (UniProt Q68CZ6),-0.022,-0.159,0.043,-0.023,-0.021,0.026,0.065,0.014,0.003,-0.011
GRK6 isoform 2 (UniProt P43250),-0.05,0.074,0.007,0.034,0.148,-0.082,0.043,-0.04,-0.015,0.064
HDAC6 (UniProt Q9UBN7),-0.006,0.11,-0.015,-0.003,-0.013,-0.017,0.06,0.013,0.001,-0.012
ITPKA (UniProt P23677),-0.001,-0.194,-0.017,0.017,0.015,-0.021,0.375 (active),-0.004,0,0.011
ISY1 isoform 1 (UniProt Q9ULR0),-0.05,-0.03,0.013,0.082,0.366 (active),-0.03,-0.149,-0.012,0.016,0.075
HMGN4 (UniProt O00479),0.581,-0.001,0.01,0.122,0.235,-0.072,-0.046,-0.074,-0.036,0.111
H4C1 (UniProt P62805),-0.101,0.373 (active),-0.023,-0.02,0.569 (active),0.038,0.051,0.018,0.012,-0.008
ILRUN (UniProt Q9H6K1),0.031,-0.059,0.047,-0.01,-0.004,0.052,-0.03,0.123,0.056,0.115
HMGN5 (UniProt P82970),0.04,0.045,-0.029,0.051,0.018,-0.029,-0.023,-0.036,0.006,-0.028
INF2 (UniProt Q27J81),-0.027,-0.062,0.022,0.117,-0.104,-0.068,0.083,-0.008,-0.01,-0.009
INTS5 (UniProt Q6P9B9),0.038,-0.055,0.027,0.017,-0.047,0.02,-0.259,0.028,0.013,0.045
INPPL1 (UniProt O15357),-0.001,-0.177,0.039,0,-0.001,0.009,0.037,0.036,-0.013,0.01
GOLGA1 (UniProt Q92805),-0.027,0.051,0.035,-0.017,0.011,0.028,-0.093,-0.017,-0.18,-0.024
HK2 (UniProt P52789),0.006,-0.17,0.024,0.017,-0.006,0,0.165,0.023,-0.031,-0.016
"HDLBP, A0A024R4E5",-0.004,-0.082,0.01,0.001,0.004,0.028,0.073,-0.005,0.003,0.003
HS1BP3 (UniProt Q53T59),-0.054,0.034,-0.015,-0.016,-0.052,0.009,-0.088,-0.021,0.021,-0.031
HDAC10 (UniProt Q969S8),0.033,0.49 (active),-0.075,-0.135,-0.014,0.091,0.08,0.047,-0.006,0.165
GOLPH3L (UniProt Q9H4A5),0.018,-0.083,-0.005,-0.077,0.008,0.063,-0.395 (active),0.026,-0.059,0.018
HNRNPM (UniProt P52272),-0.01,-0.096,0.022,0.045,-0.067,0.166,-0.035,0.069,0.037,0.012
GTF2I (UniProt P78347),0.05,-0.096,0.012,0.018,-0.035,0.015,0.14,0.011,0.004,-0.01
GPA33 (UniProt Q99795),-0.349,0.103,-0.076,-0.099,-0.193,0.053,-0.027,0.071,0.039,0.125
GTF2H4 (UniProt Q92759),0.005,-0.069,0.018,0.085,-0.01,0.025,-0.015,0.016,0.02,-0.022
GUSB (UniProt P08236),-0.278,0.022,0.017,0.015,-0.027,0.089,-0.019,0.089,0.071,-0.049
KCT2 (UniProt Q8NC54),-0.137,0.029,-0.001,-0.012,0.013,0.031,-0.035,0.077,0,-0.037
HNRNPD isoform 2 (UniProt Q14103),0.142,0.108,0.001,-0.043,0.065,-0.032,-0.008,0.018,-0.008,0
HNRNPH2 (UniProt P55795),-0.003,-0.209,0.02,0.019,-0.043,0.037,-0.032,-0.004,-0.007,-0.047
HAUS6 (UniProt Q7Z4H7),-0.043,-0.084,0.008,0.031,-0.004,0.031,-0.025,0.03,0.019,0.017
HDAC3 (UniProt O15379),0.005,-0.039,0.013,-0.023,0.069,0.008,-0.057,0.02,-0.015,0.014
GLUL (UniProt P15104),0.011,0.015,0.034,0.027,-0.125,-0.002,0.029,0.002,-0.019,-0.004
GTF3C5 isoform 3 (UniProt Q9Y5Q8),-0.005,-0.166,0.029,0.014,-0.012,0.01,0.153,0.004,0.001,-0.004
